c-Myc SMM: c-Myc (human) binding | P01106 | small molecule microarray, His-c-Myc binding, anti-His fluorescence | calls only | actives 1.5% (n = 17,000) | AID 624141;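 active = spot fluorescence over background with P-value below 7% in all four replicate spots, showing protein binding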;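 also: score is binary with 100 for all four spots passing and 0 otherwise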
mut p53 SMM: binders of human mutant p53; small molecule microarray binding, anti-GST fluorescence; calls only; actives 0.4% (n = 17,000); AID 624136;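 active = compounds whose four printed spots each glow above background more than chance allows, each with a p-value under 7%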
STAT3 SMM: STAT3 (human) binding | actives 0.2% (n = 17,000) | AID 624138 | Small molecule microarray, His-STAT3 binding, anti-His fluorescence | calls only;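 active = compounds whose four printed spots each show fluorescence over background unusually high for their array block, chance value under 7%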
Target sequence (P40763 whole entry, looked up): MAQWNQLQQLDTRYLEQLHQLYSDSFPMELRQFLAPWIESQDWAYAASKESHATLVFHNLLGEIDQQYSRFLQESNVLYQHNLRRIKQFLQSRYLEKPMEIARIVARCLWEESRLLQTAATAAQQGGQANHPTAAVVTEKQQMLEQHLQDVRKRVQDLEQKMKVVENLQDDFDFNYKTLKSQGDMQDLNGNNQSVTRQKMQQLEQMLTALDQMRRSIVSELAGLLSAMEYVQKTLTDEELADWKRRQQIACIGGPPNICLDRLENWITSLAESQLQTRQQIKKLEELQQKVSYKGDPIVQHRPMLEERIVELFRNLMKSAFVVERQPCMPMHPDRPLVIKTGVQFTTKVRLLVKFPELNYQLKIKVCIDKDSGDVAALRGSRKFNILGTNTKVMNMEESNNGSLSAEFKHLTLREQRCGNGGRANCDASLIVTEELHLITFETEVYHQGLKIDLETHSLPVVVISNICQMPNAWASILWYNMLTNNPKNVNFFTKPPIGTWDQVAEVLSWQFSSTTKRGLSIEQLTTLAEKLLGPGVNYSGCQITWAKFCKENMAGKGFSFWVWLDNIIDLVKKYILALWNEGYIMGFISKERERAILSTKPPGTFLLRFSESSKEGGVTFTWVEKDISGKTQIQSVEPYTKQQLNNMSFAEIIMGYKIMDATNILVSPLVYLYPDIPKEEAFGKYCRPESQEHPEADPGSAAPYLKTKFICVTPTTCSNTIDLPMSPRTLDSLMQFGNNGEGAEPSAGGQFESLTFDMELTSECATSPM
NFkB binder: binders of human NF-kappa-B p105. P19838. Small molecule microarray, anti-His fluorescence binding. calls only. actives 1.3% (n = 17,000);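 active = spot fluorescence over background significantly raised, with a chance value under 7% in all four replicate spots of the compound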;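 also: probe protein is his-tagged human p50 processed subunit at 1 µg/ml; raw spot fluorescence signals with no normalization applied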
* marks the source's active call; other numbers are inactive results; i = inactive; + = active, no number. An excerpt weighted towards active compounds, which were near 2.5% of everything screened.

SMILES	c-Myc SMM	mut p53 SMM	STAT3 SMM	NFkB binder
CC12C=CC(=O)C=C1CCC1C2=CCC2(C)C1CC[C@@H]2C(=O)CN1CCN(c2cc(N3CCCC3)nc(N3CCCC3)n2)CC1 (some centres not stated)	+	i	i	i
CCc1cc2c(SCc3nc4ccccc4[nH]3)ncnc2s1	i	i	i	i
COc1ccccc1CC(=O)Nc1cc(Cl)ccc1O	i	i	i	i
CO[C@H]1/C=C\O[C@@]2(C)Oc3c(C)c(O)c4c(O)c(c(/C=N\N5CCN(C)CC5)c(O)c4c3C2=O)NC(=O)/C(C)=C\C=C/C(C)[C@H](O)[C@@H](C)[C@@H](O)[C@@H](C)[C@@H](OC(C)=O)[C@@H]1C (some centres not stated)	i	i	i	+
C[C@H](CO)N1C[C@H](C)[C@@H](CN(C)C(=O)Nc2cccc3ccccc23)OCCCC[C@H](C)Oc2ccc(NC(=O)c3ccncc3)cc2C1=O	+	i	i	+
CC(C)NC(=O)Nc1cccc2c1O[C@@H](CN(C)Cc1ccc(C(F)(F)F)cc1)[C@H](C)CN([C@@H](C)CO)C2=O	+	i	i	+
Cc1noc(C)c1S(=O)(=O)Nc1ccc2c(c1)C(=O)N([C@H](C)CO)C[C@H](C)[C@@H](CN(C)C(=O)NC(C)C)OCCCC[C@H](C)O2	i	i	i	+
C[C@@H]1CN([C@@H](C)CO)C(=O)c2cc(NC(=O)c3ccncc3)ccc2O[C@@H](C)CCCCO[C@@H]1CN(C)C(=O)Nc1cccc2ccccc12	i	+	+	i
COc1ccc(Cn2c3ccc(Br)cc3c3nc4ccccc4nc32)cc1OC	+	i	i	i
C[C@@H]1CN([C@@H](C)CO)C(=O)c2cc(NC(=O)c3ccncc3)ccc2O[C@@H](C)CCCCO[C@H]1CN(C)C(=O)CCC(F)(F)F	i	i	i	i
Cc1cccc(C)c1NC(=O)C(C)N (configuration not stated)	i	i	i	i
CC(C)(C)C(=O)CSc1nnc(-c2ccco2)n1Cc1ccco1	i	i	i	i
C[C@H](CO)N1C[C@H](C)[C@H](CN(C)C(=O)Cc2ccccc2)OCCCC[C@H](C)Oc2ccc(NS(C)(=O)=O)cc2C1=O	i	i	i	i
CC(=O)OC1C(C)OC(OC2C(CO)OC(OC(=O)[C@]34CCC(C)(C)CC3C3=CCC5[C@@]6(C)CC[C@H](OC7OC(CO)C(OC8OC(CO)C(OC9OCC(O)C(O)C9O)C(O)C8O)C(O)C7O)[C@@](C)(CO)C6CC[C@@]5(C)[C@]3(C)CC4)C(OC3OC(C)C(O)C(O)C3O)C2O)C(O)C1O (some centres not stated)	+	i	i	+
O=C(O)CCNC(=O)c1cncc(Br)c1	+	i	i	i
CC1(C)CC[C@]2(C(=O)O)CC[C@]3(C)C(=CCC4[C@@]5(C)CC[C@H](O[C@@H]6OC[C@H](O)[C@H](O)[C@H]6O)[C@@](C)(CO)C5CC[C@]43C)C2C1 (some centres not stated)	i	i	i	+
C[C@@H]1CN([C@@H](C)CO)C(=O)c2cc(NC(=O)c3ccncc3)ccc2O[C@@H](C)CCCCO[C@@H]1CN(C)C(=O)CCC(F)(F)F	i	i	i	+
O=C(N1CCCCC1)[C@]1(Cc2ccccc2)N=C(c2ccc(OCCCO)cc2)O[C@@H]1c1ccccc1	i	i	i	i
Cn1ccc2cc(NC(=O)Nc3cccnc3)ccc21	i	i	i	i
CC(C)OC(=O)c1cn(Cc2c(F)cccc2F)c2sc(-c3ccc(NC(=O)C(C)C)cc3)c(CN(C)Cc3ccccc3)c2c1=O	+	i	i	+
C[C@H]1CN([C@@H](C)CO)C(=O)CCCn2nncc2CO[C@H]1CN(C)Cc1ccc(Oc2ccccc2)cc1	i	i	i	i
C[C@@H]1CN([C@@H](C)CO)C(=O)c2cc(NC(=O)NC3CCCCC3)ccc2O[C@H]1CN(C)C(=O)Nc1ccc(C(F)(F)F)cc1	i	i	i	+
C=CCOC(=O)[C@H]1[C@@H]2C(=O)O[C@@H](c3ccccc3)[C@@H](c3ccccc3)N2[C@@H](c2ccc(OCCOC(=O)[C@@H]3C[C@@H]4C(=O)N[C@@H](Cc5ccccc5)C(=O)N4[C@@H]3c3cccc(OCCO)c3)cc2)[C@]12C(=O)Nc1ccc(I)cc12	i	i	i	+
C[C@@H]1CCCCO[C@H](CN(C)C)[C@@H](C)CN([C@H](C)CO)C(=O)c2cc(NC(=O)Nc3ccc(C(F)(F)F)cc3)ccc2O1	i	i	i	i
CC(C)=CCN(C(=O)C#Cc1ccccc1)[C@H](CO)c1ccccc1	i	i	i	+
SMILES	c-Myc SMM	mut p53 SMM	STAT3 SMM	NFkB binder
C[C@H]1CN([C@@H](C)CO)C(=O)Cc2cc(NC(=O)CCC(F)(F)F)ccc2O[C@@H]1CN(C)S(=O)(=O)c1ccccc1	i	i	i	i
CO[C@H]1/C=C\O[C@@]2(C)Oc3c(C)c(O)c4c(O)c(c(/C=N/N5CCN(C)CC5)c(O)c4c3C2=O)NC(=O)/C(C)=C\C=C[C@H](C)[C@H](O)[C@@H](C)[C@@H](O)[C@@H](C)[C@H](OC(C)=O)[C@@H]1C	i	i	i	i
CC1Oc2c3c(c4c(-c5ccccc5)cc(=O)oc4c2C(=O)C1C)OC(C)(C)C=C3 (configuration not stated)	i	i	i	+
COc1ccc(S(=O)(=O)N(C)CCc2ccccn2)cc1	+	i	+	+
C[C@@H]1CCCCO[C@@H](CN(C)S(=O)(=O)c2cn(C)cn2)[C@H](C)CN([C@H](C)CO)C(=O)c2cc(NS(=O)(=O)c3cn(C)cn3)ccc2O1	i	i	i	i
C[C@@H]1O[C@@H](O[C@@H]2[C@@H](O)[C@H](O[C@@H]3[C@@H](O)[C@H](C)O[C@@H](O[C@H]4[C@H](O[C@H]5CC[C@@]6(C)C(CC[C@]7(C)C6CC=C6[C@@H]8CC(C)(C)CC[C@]8(C(=O)O)CC[C@]67C)[C@]5(C)CO)OC[C@H](O)[C@@H]4O)[C@@H]3O)O[C@H](CO)[C@H]2O[C@@H]2O[C@H](CO)[C@@H](O[C@@H]3OC[C@@H](O)[C@H](O)[C@H]3O)[C@H](O)[C@H]2O)[C@H](O)[C@H](O)[C@H]1O (some centres not stated)	i	i	i	+
COc1cccc(CN2CCN(C(=O)c3cc(-c4ccccn4)nc4ccc(Cl)cc34)CC2)c1	i	+	i	i
CSCC(NS(=O)(=O)c1ccc(Br)cc1)C(=O)O (configuration not stated)	+	i	i	+
C[C@@H]1CN([C@@H](C)CO)C(=O)Cc2cc(NC(=O)Cc3ccccc3)ccc2O[C@@H]1CN(C)Cc1ccc(C(F)(F)F)cc1	i	i	i	i
CC1OC(O[C@H]2CC[C@@]3(C)C(CC[C@]4(C)C3CC=C3C5CC(C)(C)CC[C@]5(C(=O)OC5OC(CO)C(OC6OC(CO)C(O)C(O)C6O)C(O)C5O)CC[C@]34C)C2(C)C)C(O)C(O)C1OC1OCC(O)(COC2OCC(O)C(OC3OCC(OC4OCC(O)(CO)C4O)C(O)C3O)C2O)C1O (some centres not stated)	i	i	i	i
CC1(C)CC[C@@]2(C(=O)O[C@@H]3O[C@H](CO)[C@@H](O)[C@H](O)[C@H]3O)C(C1)C1=CCC3[C@@]4(C)CC[C@@H](O[C@@H]5O[C@H](C(=O)O)[C@@H](O[C@@H]6OC[C@@H](O)[C@H](O)[C@H]6O)[C@H](O)[C@H]5O)C(C)(C)C4CC[C@@]3(C)[C@]1(C)C[C@H]2O (some centres not stated)	i	i	i	i
COC(=O)c1cc(Br)ccc1NC(=O)COc1ccc(C(C)(C)C)cc1	+	i	i	i
COc1ccc(CN(C)C[C@H]2OCCCC[C@H](C)Oc3ccc(NC(=O)Nc4c(C)noc4C)cc3C(=O)N([C@@H](C)CO)C[C@H]2C)cc1	i	i	i	i
O=C(NCc1nc2ccccc2[nH]1)C1=C[C@@H](C2CC2)C[C@@H](OCc2ccc(CO)cc2)O1	i	i	i	i
COC(=O)C(CC#Cc1ccc2c(c1)[C@]1(C(=O)N2)[C@H](c2ccc(OCCO)cc2)N2[C@H](c3ccccc3)[C@H](c3ccccc3)OC(=O)[C@H]2[C@@H]1C(=O)N1CCCCCCC1)C(=O)OC	i	+	i	i
C[C@H](CO)N1C[C@H](C)[C@@H](CN(C)Cc2ccc(Cl)c(Cl)c2)Oc2c(NC(=O)c3ccncc3)cccc2C1=O	i	i	i	i
C[C@@H]1CN([C@@H](C)CO)C(=O)c2cc(NC(=O)c3ccncc3)ccc2O[C@@H](C)CCCCO[C@H]1CN(C)C(=O)Nc1cccc2ccccc12	+	i	i	+

Compound activity from PubChem.
